Data reported in the supplement of paper PMC7156485.
± gives the standard deviation of the averaged measurements.

tested on: HCC1569; assay: cell number relative to DMSO (% of DMSO); higher = more cells (less growth inhibition / toxicity); settings: concentration: 10 µM; 24 h
Outline: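 HCC1569 and TDF cells were seeded at 800 per well in 384-well plates in RPMI with 10% FBS and treated with compounds at 10 µM for 24 h at 37 °C, in triplicate. After fixation in 3.7% formaldehyde, cells were stained with a rabbit anti-H1.0 antibody, an AlexaFluor 647 secondary and DAPI, and six fields per well were imaged at ×10. H1.0 nuclear intensity or cell number is given as percent of the plate control, using the median of replicates, with HCC1569 values smoothed for positional effects.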
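Also: TDF denotes transformed human dermal fibroblasts of mesenchymal origin.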

SMILES | cell number
Cc1[nH]c(=O)c(C#N)cc1-c1ccncc1 [Milrinone] | 103 ± 3.6
O=C1CSC(c2cccc(Br)c2)N1c1cc(Cl)ccc1O (stereo unspecified) | 102
CC1C(=O)N=C2Nc3cccc(Cl)c3CN21 (stereo unspecified) [Quazinone] | 111
COc1cc2c(cc1O)CCC1C2CCC2(C)C(O)CCC12 (stereo unspecified) [2-methoxyestradiol] | 54.3
Br.C=CCN1CCc2c(cc(O)c(O)c2Br)C(c2ccccc2)C1 (stereo not drawn) [R(+)-6-Bromo-APB hydrobromide] | 89.1
NC(CO)C(=O)NNCc1ccc(O)c(O)c1O (stereo unspecified) [Benserazide] | 95.2
CN1CCc2cccc3c2C1Cc1ccc(O)c(O)c1-3.Cl (stereo unspecified) [Apomorphine hydrochloride hemihydrate] | 89.9
CCCCCC=CCC=CCC=CCC=CCCCC(=O)O [Arachidonic acid] | 104 ± 6.4
Cc1nc(C(=O)N2CCC[C@H]2Cc2nnc(-c3ccccc3)o2)c(-c2ccccc2F)s1 | 96.3
COc1cc2c(cc1OC)C(c1ccccc1)CN(C)CC2.O=C(O)C=CC(=O)O (stereo unspecified) | 101
CC(=O)NCCc1ccc(O)c(O)c1 [N-Acetyldopamine monohydrate] | 101
CS(=O)(=O)CCNCc1ccc(-c2ccc3ncnc(Nc4ccc(OCc5cccc(F)c5)c(Cl)c4)c3c2)o1 [Lapatinib] | 59.8
O=C1NC(=O)C(c2cnc3ccccn23)=C1c1cn2c3c(cc(F)cc13)CN(C(=O)N1CCCCC1)CC2 | 66.9
COc1ccc2c(c1)c(CC(=O)O)c(C)n2C(=O)c1ccccc1 [1-benzoyl-5-methoxy-2-methylindole-3-acetic acid] | 101
Nc1nc(=O)c2ncc(=O)[nH]c2[nH]1 [Isoxanthopterin] | 104
COc1cc(C=CC(=O)CC(=O)C=Cc2ccc(O)c(OC)c2)ccc1O [Curcumin] | 71.3
CCCCCCCCCCCC=CCCCCCCC(=O)O [8(Z)-Eicosenoic acid] | 103
CCCCCC(O)C=CC=CCC=CCCCCCCC(=O)O (stereo unspecified) | 99.9

SMILES | cell number
O=C(C=Cc1ccc(O)cc1)CC(=O)C=Cc1ccc(O)cc1 [Bis demethoxycurcumin] | 83.7
CC1CCC2(OC1)OC1CC3C4CCC5CC(O)CCC5(C)C4CCC3(C)C1C2C (stereo unspecified) [Sarsasapogenin] | 100
CCOC(=O)C12CC1C(=NO)c1ccccc1O2 (stereo unspecified) | 100
CNc1cc(NS(=O)(=O)c2ccc(N)cc2)nc(NC)n1.Cl.Cl [Ro 04-6790 dihydrochoride] | 107
CN(C)CCCN1c2ccccc2CCc2ccccc21.Cl [Imipramine hydrochloride] | 108
Nc1nc(OCc2cc(Br)cs2)c2[nH]cnc2n1 [6-[(4-bromo-2-thienyl)methoxy]-1H-purin-2-amine] | 101
CN1CCC(c2c(O)cc(O)c3c(=O)cc(-c4ccccc4Cl)oc23)C(O)C1 (stereo unspecified) [Alvocidib] | 59.4
Cl.Cl.Cl.Ic1ccc(N2CCN(Cc3c[nH]c4ncccc34)CC2)cc1 [L-750,667 trihydrochloride] | 103
CCCCCCCCCCCCCC=CC(O)C(CO)N(C)C (stereo unspecified) [N,N-Dimethylsphingosine] | 110
CCCCCC(O)C=CC=CCC=CCCCC(=O)O (stereo unspecified) | 100
COc1ccc(-c2ccc3c(N4CCOCC4)nc(N4CC(C)OC(C)C4)nc3n2)cc1CO (stereo unspecified) | 73
Cc1ccc(-c2ncc(Cl)cc2-c2ccc(S(C)(=O)=O)cc2)cn1 [Etoricoxib] | 106
Cc1ccc(C(=CCN2CCCC2)c2ccccn2)cc1.Cl [Triprolidine hydrochloride] | 106
COC(=O)Nc1nc2ccc(C(=O)c3ccccc3)cc2[nH]1 [Mebendazol] | 69.2
CN(C)CCOc1cc(-c2cn[nH]c2)ccc1NC(=O)C1COc2ccccc2O1 (stereo unspecified) | 103
CN(C)CC(=O)Nc1ccc2[nH]c(=O)c3ccccc3c2c1.Cl.O | 101
Cc1ccccc1C(C(=O)NC1CCCCC1)N(C(=O)Cn1ccnc1C)c1cccc(F)c1 (stereo unspecified) | 94.3
CC(C)NCC(O)c1ccc(O)c(O)c1.Cl (single isomer, unassigned; (-)) [(-)-Isoproterenol hydrochloride] | 104
